SENP7 block: blocks the human protease SENP7 | Q9BQF6 | recombinant SENP7, Z-RLRGG-aminoluciferin luminescence, 40 min | inhibition, % at 5 µM | actives 1.5% (n = 330,000) | AID 434973;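 active means inhibition above about 50% at the single test dose, limit read from the data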;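 further: plate controls were DMSO with enzyme for no effect and no enzyme buffer wells for full effect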
Target sequence (Q9BQF6 706-1050 limits assumed): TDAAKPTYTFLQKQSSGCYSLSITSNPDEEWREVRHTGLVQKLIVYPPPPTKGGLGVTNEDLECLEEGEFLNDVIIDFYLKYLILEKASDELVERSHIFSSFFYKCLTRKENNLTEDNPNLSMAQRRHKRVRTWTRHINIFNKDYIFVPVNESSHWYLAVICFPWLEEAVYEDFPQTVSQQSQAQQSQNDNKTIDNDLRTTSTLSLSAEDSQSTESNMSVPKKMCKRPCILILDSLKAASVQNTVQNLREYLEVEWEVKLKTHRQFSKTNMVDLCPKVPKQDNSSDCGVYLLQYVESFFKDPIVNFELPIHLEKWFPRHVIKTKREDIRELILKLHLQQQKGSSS
SENP6 block: blocks the human protease SENP6. Q9GZR1. Recombinant SENP6 catalytic domain, aminoluciferin luminescence. inhibition, % at 10 µM. actives 1.8% (n = 330,000). AID 2599;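 active means inhibition above about 50% at the single tested dose, limit read from the data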;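 further: plate controls were DMSO wells with enzyme for no effect and DMSO wells lacking enzyme for full effect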
TRAIL sens C8: caspase-8 TRAIL sensitization; actives 1% (n = 360,000); inhibition (viability loss, TRAIL sensitization), % at 10 µM; NB7+C8 cells + TRAIL, ATPlite viability luminescence; AID 624354;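 active means compounds causing at least 50% loss of cell viability in the single-dose screen, relative to plate controls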
SENP8 block-1: blocks the human protease SENP8. purified SENP8, Z-RLRGG-aminoluciferin cleavage, luminescence. inhibition, % at 10 µM. actives 1.2% (n = 330,000). Q96LD8; in the data active means inhibition above about 50%
Target sequence (Q96LD8 whole entry, looked up): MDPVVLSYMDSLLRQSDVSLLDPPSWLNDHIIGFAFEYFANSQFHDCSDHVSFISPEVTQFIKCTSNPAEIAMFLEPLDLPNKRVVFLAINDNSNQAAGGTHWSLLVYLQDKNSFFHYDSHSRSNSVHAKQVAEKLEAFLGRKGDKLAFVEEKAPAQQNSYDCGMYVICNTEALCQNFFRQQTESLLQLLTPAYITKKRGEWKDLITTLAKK
SENP8 block-2: blocks human SENP8 cleavage of Nedd8 substrate; Q96LD8; AID 602440; inhibition, % at 20 µM; recombinant SENP8, Nedd8 substrate fluorescence; actives 0.64% (n = 360,000); in the data active means inhibition mostly above about 40%, no sharp cut-off; inactive means mostly below about 27%
PPC-1+TRAIL kill: compounds killing PPC-1 cancer cells with TRAIL present (potentiator screen, no TRAIL-free arm); PPC-1 cells + TRAIL, ATPLite viability luminescence; cell killing (% activity), % at 4 µM or 5 µM; actives 0.41% (n = 220,000);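 active means cell killing above 50% in the first pass at 4 µM, then a duplicate retest at 5 µM averaging 50% or more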;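 further: plate controls were cells with TRAIL plus DMSO for no effect and medium-only wells lacking cells for full effect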
Numbers without * were called inactive; x = no result shown. Compounds with a hit are over-represented: about 3% of the library has one in this group of screens.

SMILES	SENP7 block	SENP6 block	TRAIL sens C8	SENP8 block-1	SENP8 block-2	PPC-1+TRAIL kill
CC(C)c1ccc(-c2nnc(N)s2)cc1	-4	-7	58*	-4	-3	58*
Cc1ccc(Cl)cc1Nc1nc(-c2sc(NC(=O)c3cccc(Cl)c3)nc2C)cs1	-3	66*	x	56*	x	13
CCCCC[n+]1ccn(C2=C([O-])c3ccccc3C(=O)/C2=N\S(=O)(=O)c2ccc(Cl)cc2)c1	19	47	46	19	71*	25
CC(C)(C)c1ccc(S(=O)(=O)NC(=O)C2(C)CCN2C(=O)Cc2ccc(-c3ccccc3)cc2)cc1 (centres undefined)	x	x	-9	x	29	x
COc1cc(C#N)ccc1OCC(=O)Nc1cccc(S(=O)(=O)N(C)c2ccccc2)c1	x	x	-4	x	13	x
Cc1ccc(S(=O)(=O)N2CCCC2CNC(=O)C(=O)NCCN2CCOCC2)cc1 (centres undefined)	-1	-8	6	1	-5	x
CC(C)Sc1nc2sc(-c3ccccc3)cc2c(=O)n1N	4	-7	2	5	-88	37
Cc1ccc(NC(=O)C2CC2C)c(Cl)c1 (centres undefined)	-8	-4	-6	-12	12	2
CC(C)CC(=O)Nc1ccc(-c2cn3cccnc3n2)cc1	1	-1	29	3	-273	x
CCN(CC)c1ccc(N=Cc2ccc([N+](=O)[O-])o2)cc1	19	6	3	-10	24	53*
O=C(CN(c1cccc(C(F)(F)F)c1)S(=O)(=O)c1ccc(Cl)c([N+](=O)[O-])c1)NCc1ccccc1Cl	1	-22	2	-14	19	66*
Cc1cc(/C=C2/SC(=O)N(CC(=O)N3CCOCC3)C2=O)c(C)n1-c1ccccc1F	1	-13	3	-7	7	53*
CCCCCCc1cc2cc(C(=O)NCc3ccccc3)c(=N)oc2cc1O	-6	-10	4	-3	-276	14
CC(=O)Oc1oc(-c2ccccc2)nc1C=Nc1ccccc1	-6	3	-11	2	13	11
Cn1c(SCC(=O)N2CCc3ccccc32)nnc1-c1ccc(S(=O)(=O)N2CCCC2)cc1	-1	0	5	-8	26	7
Fc1cccc2sc(N3CCOCC3)nc12	4	-23	9	-9	3	-3
COc1ccc(CCNC(=O)CNS(=O)(=O)c2ccc(F)c(Cl)c2)cc1OC	-10	9	-5	-4	8	x
Cc1cccc(C)c1NC(=O)CSc1nnc(C2CCCCC2)o1	1	-5	0	2	8	x
COc1ccc(C(C[N+](=O)[O-])C2(c3ccc(OC)c(OC)c3)C(=O)c3ccccc3C2=O)cc1 (centres undefined)	x	x	53*	x	9	43
Cc1cc(C)n(CC(C)(O)c2ccccc2)n1 (centres undefined)	-2	-8	-23	-1	6	x
O=C(NNC(=O)c1ccc2ccccc2c1O)c1cccs1	-2	26	-3	9	-196	x
COc1ccc(/C=N/NC(=O)CCSc2nc3ccccc3s2)cc1	-1	-1	-24	2	15	8
COc1ccc(S(=O)(=O)Nc2cc3c4c(c2)CCN4C(=O)CC3)cc1C	-7	2	-1	16	6	x
O=C(CCN1C(=O)/C(=C\C=C\c2ccccc2)SC1=S)Nc1cccc(C(=O)O)c1	-11	53*	21	55*	24	x
CC(C)(C)OC(=O)N1CCC[C@H]1C(=O)N1CCC[C@H]1C(=O)NCc1ccncc1	x	x	2	x	13	x
SMILES	SENP7 block	SENP6 block	TRAIL sens C8	SENP8 block-1	SENP8 block-2	PPC-1+TRAIL kill
CC(C)C[C@H](NC(=O)c1nc[nH]c1C(=O)N[C@@H](CCCCNC(=O)OC(C)(C)C)C(=O)OC(C)(C)C)C(=O)OCc1ccccc1	6	-8	63*	-8	7	x
Cn1c(=NC(=O)CCl)sc2ccccc21	12	1	94*	-1	4	12
O=C(Nc1ccc(N2CCOCC2)c2nonc12)C1CCCC1	24	49	26	24	35	-4
O=C(N/N=C/c1ccc[nH]1)c1ccc(COc2cccc3cccnc23)cc1	11	-8	63*	6	-216	3
Cc1nc(NC(=O)c2cc3c(s2)CCCCC3)sc1C(=O)N(C)C	14	2	23	0	-127	-4
CCC(=O)NC1=C(Cl)C(=O)C(NC(=O)CC)=C(Cl)C1=O	-5	23	7	-13	50*	16
CCCCN(C(=O)COc1ccc(C)cc1OC)c1c(N)n(CCC)c(=O)[nH]c1=O	-2	-9	-6	4	13	19
COC(=O)CSc1ncnc2c1sc1nc3c(cc12)COC(C)(C)C3	-6	2	73*	12	-7	48
CNC(=O)c1ccc(NC(=O)c2ccccc2OCc2c(C)noc2C)cc1	x	x	-10	x	-1	x
Cc1ccc(S(=O)(=O)N2CCCCC2)cc1NC(=O)COC(=O)c1ccccc1F	4	-6	-1	0	3	-8
N#C/C(=C(/O)c1ccc2c(c1)OCO2)c1nc2cc(C(F)(F)F)ccc2s1	5	48	6	54*	-51	x
O=C(Nc1ccccc1N1CCCC1)c1cc2ccccc2o1	19	63*	1	35	-10	0
O=C(CCS(=O)(=O)c1cc2c(cc1Cl)NC(=O)CO2)NCc1ccc(F)cc1	7	2	-17	-2	0	x
O=C1C(Cl)=C(N2CCN(c3ccccc3[N+](=O)[O-])CC2)C(=O)c2ccccc21	x	x	44	x	61*	15
COC(=O)CCCC1=CC2=CC(=O)C(C)(OC(=O)c3cccs3)C(=O)C2=CN1Cc1ccccc1 (centres undefined)	5	25	9	16	13	16
COc1ccc(-c2cc3ccccc3c(=O)o2)cc1	x	x	53*	x	-440	x
CCc1ccc2nc(N3C(=O)C(O)=C(C(=O)c4ccco4)C3c3cccs3)sc2c1 (centres undefined)	38	55*	28	30	-114	28
O=C1O/C(=C/c2ccccc2)c2ccccc21	27	59*	-9	22	-29	7
CC(C)NC(=S)N/N=C/c1ccc2c(c1)OCCO2	12	44	30	21	23	11
O=C(Nc1nnc(SCC(=O)N2CCCc3ccccc32)s1)c1ccccc1	2	19	75*	-7	1	75*
CCCCC(=O)c1c(O)c2ccccc2oc1=O	2	4	-9	2	16	20
CN(c1cccc(NC(=O)COc2ccc(Cl)cc2Cl)c1)S(C)(=O)=O	2	-2	57*	-4	9	36
COc1ccc(Cl)cc1NC(=O)CN(C)C1CCCCC1	1	1	6	3	22	-14
